# Assay results: PubChem BioAssay
# Active and inactive are the calls of the source.
# Columns and labels:
# [1] = binders of probe aFSTL3 on microarray, primary screen, stem cell growth factor project, biochemical, small-molecule microarray, fluorescence 635/667 (AID 1064); conditions: higher = more signal;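 further: measures binding of the biotinylated anti-FSTL3 antibody to printed compounds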
# [2] = binders from COS7 lysate, DM2A8 probe, primary screen, torsin A project, cell lysate, small-molecule microarray, fluorescence 635/667 (AID 1065); conditions: higher = more signal, COS7 lysate expressing mutant human TOR1A
# [3] = binders of probe aFGF2 on microarray, primary screen, stem cell growth factor project, biochemical, small-molecule microarray, fluorescence 635/667 (AID 1067); conditions: higher = more signal;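 further: measures binding of biotinylated aFGF2 protein to printed compounds on slides; z-score merges feature fluorescence and signal-to-noise across triplicate slides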
# [4] = binders of probe aFGF10 on microarray, primary screen, stem cell growth factor project, biochemical, small-molecule microarray, fluorescence 635/667 (AID 1071); conditions: higher = more signal;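 further: score merges 667 nm spot intensity and signal to noise from triplicate slides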
# [5] = target: Neurogenic locus notch homolog protein 2 (Homo sapiens) (UniProt Q04721); assay: Notch2 binders on small-molecule microarrays, primary screen, biochemical, small-molecule microarray, 635 nm fluorescence, stem cell growth factors (AID 1073); conditions: Notch2 binding, higher = more signal
# [6] = target: Pro-neuregulin-1, membrane-bound isoform (Homo sapiens) (UniProt Q02297); assay: NRG1 binders on small-molecule microarrays, primary screen, psychiatric disease protein project, biochemical, small-molecule microarray, fluorescence 635/667 (AID 1075); conditions: NRG1 binding, 635 nm fluorescence, higher = more signal;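 further: score combines 667 nm spot fluorescence with signal to noise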
# Sequence of Pro-neuregulin-1, membrane-bound isoform (Homo sapiens) (Q02297 whole entry, looked up, the tested form may be a part, canonical isoform): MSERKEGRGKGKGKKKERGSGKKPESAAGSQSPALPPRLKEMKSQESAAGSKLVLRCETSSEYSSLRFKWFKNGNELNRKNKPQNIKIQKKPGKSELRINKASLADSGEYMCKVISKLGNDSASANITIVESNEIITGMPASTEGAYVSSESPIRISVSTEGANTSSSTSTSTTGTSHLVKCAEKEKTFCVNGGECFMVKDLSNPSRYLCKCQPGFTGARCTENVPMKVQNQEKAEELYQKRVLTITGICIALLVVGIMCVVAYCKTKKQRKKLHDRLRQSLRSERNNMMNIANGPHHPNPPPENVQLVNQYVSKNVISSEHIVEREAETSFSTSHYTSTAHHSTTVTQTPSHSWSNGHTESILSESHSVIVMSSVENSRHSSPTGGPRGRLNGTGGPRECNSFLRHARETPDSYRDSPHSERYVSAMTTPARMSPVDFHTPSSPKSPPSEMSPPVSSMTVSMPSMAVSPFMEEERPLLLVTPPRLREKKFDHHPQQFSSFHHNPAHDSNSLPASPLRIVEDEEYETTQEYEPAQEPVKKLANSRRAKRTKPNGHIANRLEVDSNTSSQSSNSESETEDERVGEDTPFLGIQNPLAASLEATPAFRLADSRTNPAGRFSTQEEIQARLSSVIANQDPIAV
# [7] = system: Neuregulin-1 EGF-like domain; assay: binders of neuregulin-1 EGF-like domain, primary screen, biochemical, small-molecule microarray, 635 nm fluorescence (AID 1081); conditions: small-molecule microarray binding, higher = more signal;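 further: binding of the protein to compounds printed on small-molecule microarray slides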
# [8] = FRG1 promoter luciferase signal modulators, primary screen, FRG1 inhibition for FSHD, cell-based, C2C12 myotubes, firefly/Renilla luciferase, luminescence (AID 1084); conditions: higher = more signal, called active from +8 up or from −8 down
# [9] = binders of probe aFST on microarray, primary screen, stem cell growth factor project, biochemical, small-molecule microarray, fluorescence 635/667 (AID 1086); conditions: higher = more signal;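 further: score merges 667 nm fluorescence with signal-to-noise of each printed compound spot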
# [10] = binders of probe aHhip on microarray, primary screen, stem cell growth factor project, biochemical, small-molecule microarray, fluorescence 635/667 (AID 1087); conditions: higher = more signal;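 further: score merges spot fluorescence at 667nm with spot signal to noise ratio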
# [11] = system: PRMT1 (protein arginine N-methyltransferase 1); assay: PRMT1 binders on small-molecule microarrays, primary screen, biochemical, small-molecule microarray, 635 nm fluorescence (AID 1088); conditions: small-molecule microarray binding, higher = more signal;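 further: binding of Prmt1 protein to compounds spotted on small-molecule microarray slides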
# [12] = yeast growth modulation, basal conditions, primary screen, YJM789 clinical isolate, OD600, 24 h (AID 1089);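 further: growth of clinical yeast isolate S. cerevisiae YJM 789 seeded 1000 cells per well; test concentration not given here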; conditions: S. cerevisiae YJM789 growth, higher = more signal, called active from +8 up or from −8 down
# [13] = fission yeast growth modulation, primary screen, strain 972, OD600, 24 h, no modulator (AID 1090);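 further: basal condition with compound alone and no growth modifier present; test concentration not given here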; conditions: S. pombe 972 growth, higher = more signal, called active from +8 up or from −8 down
# [14] = S. cerevisiae growth modulation with rapamycin, primary screen, strain BY4716, OD600, 96 h (AID 1091); conditions: higher = more signal, called active from +8 up or from −8 down; further: test concentration not given here
# [15] = target: Torsin-1A-interacting protein 2 (Homo sapiens) (UniProt Q8NFQ8); assay: LULL1 binders on small-molecule microarray, primary screen, cell lysate, human LULL1 lysate, 635/667 nm fluorescence (AID 1092); conditions: hLULL1 lysate binding, 635 nm fluorescence, higher = more signal;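 further: probe is lysate of COS7 cells overexpressing human LULL1; score merges per-feature 667 nm fluorescence with signal-to-noise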
# Sequence of Torsin-1A-interacting protein 2 (Homo sapiens) (Q8NFQ8 whole entry, looked up): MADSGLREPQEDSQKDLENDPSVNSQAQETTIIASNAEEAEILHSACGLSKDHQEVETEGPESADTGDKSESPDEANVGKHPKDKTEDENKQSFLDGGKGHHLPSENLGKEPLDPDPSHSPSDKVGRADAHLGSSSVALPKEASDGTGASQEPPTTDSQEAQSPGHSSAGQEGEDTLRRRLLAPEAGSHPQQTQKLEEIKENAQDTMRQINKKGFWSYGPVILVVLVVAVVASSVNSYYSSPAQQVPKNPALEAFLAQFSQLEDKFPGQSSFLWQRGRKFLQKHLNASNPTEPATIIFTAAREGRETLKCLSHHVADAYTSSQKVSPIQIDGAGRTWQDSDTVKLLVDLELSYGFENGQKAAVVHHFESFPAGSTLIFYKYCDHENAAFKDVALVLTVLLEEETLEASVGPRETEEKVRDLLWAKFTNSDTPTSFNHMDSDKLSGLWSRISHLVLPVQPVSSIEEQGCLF
# [16] = E. coli growth modulation, two-sided OD650, primary screen, E. coli filamentation project, strain DRC41, 24 h (AID 1093); conditions: OD650, 24 h, higher = more signal, called active from +8 up or from −8 down;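 further: MC1000 strain lacking acrAB efflux and sulA so SOS filamentation is blocked; test concentration not given here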
# [17] = small-molecule microarray binders of probe aLefty2, primary screen, biochemical, biotinylated probe, 635/667 nm fluorescence (AID 1094); conditions: higher = more signal;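 further: score merges spot fluorescence near 667 nm with spot signal-to-noise ratio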
# [18] = system: Noggin (protein binding on small-molecule microarray); assay: Noggin binders on small-molecule microarray, primary screen, biochemical, 635/667 nm fluorescence (AID 1095); conditions: 635 nm fluorescence, higher = more signal;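 further: score merges 667 nm feature fluorescence with signal to noise over triplicate slides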
# [19] = target: Neurogenic locus notch homolog protein 3 (Homo sapiens) (UniProt Q9UM47); assay: NOTCH3 binders on small-molecule microarray, primary screen, biochemical, 635/667 nm fluorescence (AID 1096); conditions: NOTCH3 binding, 635 nm fluorescence, higher = more signal
# Sequence of Neurogenic locus notch homolog protein 3 (Homo sapiens) (Q9UM47 whole entry, looked up): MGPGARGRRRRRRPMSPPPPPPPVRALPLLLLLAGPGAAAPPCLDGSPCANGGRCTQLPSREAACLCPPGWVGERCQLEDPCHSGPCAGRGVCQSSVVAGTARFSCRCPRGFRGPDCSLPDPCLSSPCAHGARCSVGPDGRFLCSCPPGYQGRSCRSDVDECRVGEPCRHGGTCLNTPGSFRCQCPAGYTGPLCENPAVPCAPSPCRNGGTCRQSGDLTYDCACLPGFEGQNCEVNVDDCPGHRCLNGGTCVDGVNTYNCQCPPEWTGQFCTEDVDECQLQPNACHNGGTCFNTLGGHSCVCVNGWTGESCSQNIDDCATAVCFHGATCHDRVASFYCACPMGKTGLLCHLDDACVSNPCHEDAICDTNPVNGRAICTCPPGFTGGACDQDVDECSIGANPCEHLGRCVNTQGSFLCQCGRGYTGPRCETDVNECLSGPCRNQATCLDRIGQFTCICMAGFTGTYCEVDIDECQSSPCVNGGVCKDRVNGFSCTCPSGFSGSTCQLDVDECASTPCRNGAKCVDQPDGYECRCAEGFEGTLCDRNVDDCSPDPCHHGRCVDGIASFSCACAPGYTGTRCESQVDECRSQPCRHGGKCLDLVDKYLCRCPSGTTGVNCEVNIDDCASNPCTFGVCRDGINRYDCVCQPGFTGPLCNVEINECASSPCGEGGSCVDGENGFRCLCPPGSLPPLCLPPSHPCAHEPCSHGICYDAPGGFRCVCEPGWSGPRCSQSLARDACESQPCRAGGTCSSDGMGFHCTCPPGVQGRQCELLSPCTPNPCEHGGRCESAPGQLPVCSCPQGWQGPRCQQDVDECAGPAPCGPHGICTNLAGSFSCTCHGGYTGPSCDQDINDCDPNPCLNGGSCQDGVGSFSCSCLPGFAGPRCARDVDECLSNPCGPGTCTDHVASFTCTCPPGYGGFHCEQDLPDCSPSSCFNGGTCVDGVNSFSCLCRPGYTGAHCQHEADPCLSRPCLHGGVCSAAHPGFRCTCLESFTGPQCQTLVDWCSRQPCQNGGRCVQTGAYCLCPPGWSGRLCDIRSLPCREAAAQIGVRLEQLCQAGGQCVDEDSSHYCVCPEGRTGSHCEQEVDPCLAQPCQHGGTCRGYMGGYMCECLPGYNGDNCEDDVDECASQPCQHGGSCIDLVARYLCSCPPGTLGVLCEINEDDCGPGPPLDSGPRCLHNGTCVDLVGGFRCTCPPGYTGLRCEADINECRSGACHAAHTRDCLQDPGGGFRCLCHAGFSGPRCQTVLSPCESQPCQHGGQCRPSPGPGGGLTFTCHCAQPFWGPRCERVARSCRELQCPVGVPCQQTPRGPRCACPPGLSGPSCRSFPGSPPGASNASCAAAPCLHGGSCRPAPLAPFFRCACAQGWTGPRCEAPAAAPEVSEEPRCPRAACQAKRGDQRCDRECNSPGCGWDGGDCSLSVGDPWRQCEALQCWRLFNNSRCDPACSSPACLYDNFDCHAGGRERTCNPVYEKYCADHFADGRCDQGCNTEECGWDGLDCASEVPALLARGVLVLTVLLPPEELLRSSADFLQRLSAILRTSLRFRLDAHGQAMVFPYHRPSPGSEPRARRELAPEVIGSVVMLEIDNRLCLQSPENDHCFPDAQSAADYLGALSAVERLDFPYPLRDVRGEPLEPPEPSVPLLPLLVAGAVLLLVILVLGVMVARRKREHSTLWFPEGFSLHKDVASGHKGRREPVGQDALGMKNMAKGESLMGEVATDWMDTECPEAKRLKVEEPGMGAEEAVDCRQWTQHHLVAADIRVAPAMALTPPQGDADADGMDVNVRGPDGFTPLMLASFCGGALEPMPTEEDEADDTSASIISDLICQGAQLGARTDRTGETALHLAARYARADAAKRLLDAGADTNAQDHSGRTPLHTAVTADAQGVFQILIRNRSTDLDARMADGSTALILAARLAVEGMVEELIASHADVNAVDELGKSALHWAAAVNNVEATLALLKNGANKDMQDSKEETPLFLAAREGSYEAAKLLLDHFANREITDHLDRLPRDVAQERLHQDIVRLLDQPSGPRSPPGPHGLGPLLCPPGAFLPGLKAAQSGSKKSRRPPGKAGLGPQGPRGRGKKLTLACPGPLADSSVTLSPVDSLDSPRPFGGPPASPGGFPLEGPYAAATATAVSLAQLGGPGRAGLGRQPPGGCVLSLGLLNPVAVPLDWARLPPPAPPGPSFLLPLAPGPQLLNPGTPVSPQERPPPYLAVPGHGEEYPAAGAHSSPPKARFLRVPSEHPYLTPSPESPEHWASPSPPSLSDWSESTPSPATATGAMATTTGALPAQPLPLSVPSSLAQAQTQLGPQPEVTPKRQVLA
# [20] = small-molecule microarray binders of probe aEGFR, primary screen, biochemical, biotinylated probe, 635/667 nm fluorescence (AID 1097); conditions: higher = more signal;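 further: probe is a biotinylated anti-EGFR antibody binding compounds printed on slides; score combines fluorescence near 667 nm and signal to noise of each spot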
SMILES,composite z-score [1],composite z-score [2],composite z-score [3],composite z-score [4],composite z-score [5],composite z-score [6],composite z-score [7],z-score [8],composite z-score [9],composite z-score [10],composite z-score [11],z-score [12],z-score [13],z-score [14],composite z-score [15],z-score [16],composite z-score [17],composite z-score [18],composite z-score [19],composite z-score [20]
C[C@H]1Cc2c(COc3ccccc3)nc3c(c2CO1)CN(CCOc1ccccc1)CC3,-0.762,0.665,-0.0468,0.503,1.28,0.455,0.794,-1.16 (inactive),0.0632,-0.174,1.56,-0.381 (inactive),-2.38 (inactive),-1.15 (inactive),1.76,1.11 (inactive),-0.0998,0.216,1.16,-0.0283
CC(C)=CCCC(C)=CCON=C1C[C@@H](O)[C@@H](O)[C@@H]2[C@@H]3C(=O)N(Cc4ccccc4)C(=O)[C@@H]3CC[C@@H]12,-0.249,0.585,-0.0548,0.649,0.194,0.34,1.05,0.365 (inactive),0.172,0.204,1.09,0.432 (inactive),-0.114 (inactive),-0.535 (inactive),-0.859,0.326 (inactive),-0.114,1.33,0.637,0.012
COC(=O)CC=C[C@@H](C)[C@H](OCc1cccc(-c2ccccc2)c1)C1CCCCC1,-0.131,0.0473,-0.174,-0.208,0.813,0.654,0.359,1.38 (inactive),-0.48,0.189,-0.526,1.44 (inactive),-0.915 (inactive),1.45 (inactive),-0.311,0.109 (inactive),-0.321,-0.274,-0.395,-0.27
CCOC(=O)[C@H](CC(C)C)NC(=O)CCC1CC(OC(=O)NCc2cccc3ccccc23)CC2(CCCC(COC(=O)NCCC(C)C)O2)O1 (stereo not given in full),-0.403,0.141,-0.0547,0.176,0.193,-0.0205,0.602,0.164 (inactive),-0.128,0.003,0.554,-3.9 (inactive),-2.7 (inactive),-1.89 (inactive),0.691,-0.77 (inactive),-0.221,0.543,0.144,0.0031
CC(C)[C@@H](OCc1ccccc1)[C@H](C)C=NOC[C@@H](O)COCc1ccco1,-0.457,0.84,-0.251,-0.416,-1.08,-0.417,-0.569,0.887 (inactive),-1.53,-0.302,-0.0832,-1.64 (inactive),-4.1 (inactive),-1.15 (inactive),-0.425,0.799 (inactive),-0.364,0.0964,-0.0957,-0.357
CCOC(=O)[C@H](CC(C)C)NC(=O)CCC1CC(OC(=O)NCc2cccc3ccccc23)CC2(CCCC(COC(=O)NCCc3ccc(Cl)cc3)O2)O1 (stereo not given in full),-0.318,-0.19,-0.0797,0.293,0.461,0.533,0.744,1.83 (inactive),-0.001,-0.0994,0.333,-1.16 (inactive),-0.858 (inactive),-0.164 (inactive),1.04,-0.0339 (inactive),-0.188,0.434,0.741,-0.0334
CC(CCN1CCCCc2nc(C)c(C)cc21)=NO[C@@H](C)c1cn([C@H](CO)Cc2ccccc2)nn1,1.22,1.06,-0.177,0.171,0.174,0.605,0.695,1.19 (inactive),0.163,0.347,1.03,0.725 (inactive),-0.0001 (inactive),0.17 (inactive),1.16,0.457 (inactive),-0.0383,0.377,0.474,0.0317
CC(C)C[C@H](NC(=O)CCC1CC(OC(=O)NCc2cccc3ccccc23)CC2(CCCC(COC(=O)NCc3ccccc3)O2)O1)C(=O)NCC(c1ccccc1)c1ccccc1 (stereo not given in full),-0.572,0.139,-0.113,0.618,1.35,0.438,1.2,0.244 (inactive),0.289,0.238,1.56,-0.852 (inactive),0.333 (inactive),-0.576 (inactive),1.97,0.94 (inactive),-0.166,1.64,1.09,-0.0333
CC(CCC(=O)OC[C@H]1O[C@H](C#Cc2ccccc2)C=C[C@@H]1Oc1ccc(C)cc1)=NO[C@H](C)c1cn([C@H](CO)Cc2ccccc2)nn1,-0.544,-0.0618,-0.122,0.191,0.369,0.527,0.529,0.546 (inactive),0.337,-0.211,1.05,1.62 (inactive),-0.372 (inactive),1.31 (inactive),1.05,0.171 (inactive),-0.239,0.689,0.695,-0.17
CCOC(=O)NN=C1C[C@@H](O)[C@@H](O)[C@@H]2[C@@H]3C(=O)N(c4cccc(Oc5ccccc5)c4)C(=O)[C@@H]3CC[C@H]12,-0.441,0.192,-0.187,0.221,0.615,0.855,0.234,-0.0124 (inactive),0.0755,-0.0645,0.626,-1.57 (inactive),-0.216 (inactive),-0.873 (inactive),0.0068,-0.998 (inactive),-0.175,0.311,0.589,-0.0371
